PAFAH2 inh – inhibitors of human PAFAH2. hit rate 0.99% among 340,000. Q99487. inhibition, % at 3.39 µM. AID 492956. recombinant PAFAH2, FP-rhodamine activity probe, fluorescence polarization;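 active means inhibition above the mean over all tested compounds plus 3 SD, cut at about 30% in these data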;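 further: inhibitors block probe labeling of enzyme so polarization drops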
pPAFAH FP inh – pPAFAH (human) enzyme inhibition | inhibition, % at 3.39 µM | Q13093 | hit rate 1.5% among 330,000 | recombinant pPAFAH, FP-rhodamine probe fluorescence polarization;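 active means inhibition above the mean inhibition across the screen plus 3 SD, cut at about 25% in these data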;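 further: inhibitors block binding of the rhodamine activity-based probe so polarization drops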
PAFAH1B3 inh – inhibitors of human PAFAH1B3; inhibition, % at 3.39 µM; hit rate 0.28% among 340,000; recombinant PAFAH1B3, FP-rhodamine probe, fluorescence polarization; Q15102;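 active means inhibition above the screen-wide average of all tested compounds plus 3 SD, cut at about 25% in these data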
PME-1 inh – blocks human protein phosphatase methylesterase 1; recombinant PME-1, FP-Rh probe fluorescence polarization; inhibition, % at 5.9 µM; hit rate 0.53% among 320,000; AID 2130;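 active means inhibition above the campaign mean of all compounds plus 3 SD, cut at about 26% in these data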;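 further: competitive labeling of PME-1 active site by serine hydrolase directed probe; inhibitors block probe labeling so polarization falls and inhibition rises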
Target sequence (Q9Y570 whole entry, looked up): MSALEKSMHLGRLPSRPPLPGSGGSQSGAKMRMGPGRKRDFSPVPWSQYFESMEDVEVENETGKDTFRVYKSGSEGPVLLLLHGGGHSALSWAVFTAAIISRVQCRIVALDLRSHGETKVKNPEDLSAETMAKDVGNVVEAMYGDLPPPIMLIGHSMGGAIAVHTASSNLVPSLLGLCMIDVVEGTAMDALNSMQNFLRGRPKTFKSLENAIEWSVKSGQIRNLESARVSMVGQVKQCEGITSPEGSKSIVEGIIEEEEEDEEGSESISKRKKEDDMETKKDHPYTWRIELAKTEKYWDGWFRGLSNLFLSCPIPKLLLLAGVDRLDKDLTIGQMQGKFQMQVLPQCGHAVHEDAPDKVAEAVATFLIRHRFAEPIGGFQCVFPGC
PAFAH1B2 inh – inhibitors of human PAFAH1B2; P68402; recombinant PAFAH1B2, FP-rhodamine activity probe, fluorescence polarization; inhibition, % at 3.39 µM; hit rate 1.2% among 340,000; AID 492953;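 active means inhibition above the mean of all tested compounds plus 3 SD, cut at about 24% in these data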
Target sequence (P68402 whole entry, looked up): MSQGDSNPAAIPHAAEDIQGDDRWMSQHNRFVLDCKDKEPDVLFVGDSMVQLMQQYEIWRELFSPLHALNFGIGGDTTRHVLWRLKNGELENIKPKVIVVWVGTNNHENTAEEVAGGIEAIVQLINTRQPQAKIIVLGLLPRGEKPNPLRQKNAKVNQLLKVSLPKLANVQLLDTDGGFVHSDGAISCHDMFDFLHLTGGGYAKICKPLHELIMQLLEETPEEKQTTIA
Fam108B inh – Fam108B inhibition, counter-screen for RBBP9 inhibitors. hit rate 0.33% among 300,000. recombinant Fam108B, FP-Rh probe fluorescence polarization. AID 1947. inhibition, % at 9.51 µM;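 active means inhibition above the screen mean inhibition plus 3 SD, computed separately per campaign, cut at about 18% in these data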;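 further: inhibitors lower polarization as less probe binds the enzyme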
Large screens that a line does not name were inactive. Rows were chosen to be rich in hits. Some 2.8% of all compounds tested hit in one or more screens of this group.

O=C(O)c1ccc2c(c1)C1C=CCC1C(c1ccncc1)N2 (stereo not drawn)	pPAFAH FP inh 25.4
CC(C)(C)OC(=O)NCCCCC1=CC2=CC(=O)C(C)(OC(=O)c3cnc4ccccc4n3)C(=O)C2=CO1 (stereo not drawn)	pPAFAH FP inh 42 (no result: PAFAH2 inh, PAFAH1B3 inh, PAFAH1B2 inh)
CCCCNc1c(-c2cccc(-c3ccc(OC)cc3)c2)nc2ccc(C)cn12	pPAFAH FP inh 25
COc1ccc(N2CCN(C3CCCN(C(=O)CCN4CCCCO4)C3)CC2)cc1 (stereo not drawn)	none (no result: pPAFAH FP inh, PME-1 inh, Fam108B inh)
O=C(O)CC(c1ccccc1)N1C(=O)c2cccc([N+](=O)[O-])c2C1=O (stereo not drawn)	none
CCN1CCN(c2cc(N3CCN(C(=O)c4ccco4)CC3)c3c4c(onc24)-c2ccccc2C3=O)CC1	pPAFAH FP inh 27
CCCn1c(CCC(=O)O)ccc1-c1ccc(OC)cc1	none
CC(=O)c1c2c3c(c(Br)ccc3n(C)c1=O)C(=O)c1ccccc1-2	pPAFAH FP inh 28.9
COc1ccc(NS(=O)(=O)c2cccc(NC(=O)COc3ccccc3[N+](=O)[O-])c2)cc1	none (no result: PME-1 inh, Fam108B inh)
N#CCCNS(=O)(=O)c1ccc(C(=O)OCCCOC(=O)c2ccc(S(=O)(=O)NCCC#N)cc2)cc1	none
O=C1CCn2c1c(O)c1ccccc1c2=O	none (no result: pPAFAH FP inh, PME-1 inh, Fam108B inh)
O=C(O)c1ccc(N/N=C/c2cc3cc4c(cc3nc2Cl)OCCO4)cc1	pPAFAH FP inh 30.1
COc1ccc(N(C(=O)c2cccnc2)S(=O)(=O)c2ccc(F)cc2)cc1	none
COc1ccc(NC(=O)CCCNC(=O)c2ccc(Cl)cc2)cc1S(=O)(=O)N1CCOCC1	none (no result: pPAFAH FP inh, PME-1 inh, Fam108B inh)
CCOc1ccc(OCCCC(=O)N2CCN(S(=O)(=O)c3ccc(Cl)cc3)CC2)cc1	none
Cc1ccc(C(=O)OC2CCS(=O)(=O)c3sccc32)cc1 (stereo not drawn)	none
COCCNC(=O)c1cnn2c(C(F)(F)F)cc(-c3ccc(C)cc3)nc12	none
O=C(O)c1ccc2oc(=O)c(S(=O)(=O)c3ccc(F)cc3)cc2c1	PAFAH2 inh 44.6, PAFAH1B2 inh 31.6
O=C1Nc2ccccc2C1=Nc1ccccc1-c1ccccc1	none (no result: pPAFAH FP inh, PME-1 inh, Fam108B inh)
CC1CCCC(NC(=O)COC(=O)c2ccc([N+](=O)[O-])s2)C1C (stereo not drawn)	PAFAH2 inh 65.6, PAFAH1B3 inh 53.2 (no result: PME-1 inh, Fam108B inh)
C=CCOC(=O)C(=O)/C=C/c1ccc2c(c1)Cc1ccccc1-2	pPAFAH FP inh 27.5
CC(C)=CCC/C(C)=C/CC/C(C)=C/CC/C(C)=C/CC1=C(C)C(=O)c2ccccc2C1=O	none
Cc1nn(C(=O)c2cccnc2)c(C)c1Sc1ccc(Br)cc1	PAFAH1B2 inh 28
O=C(NCCCO)C(=O)NCCc1ccc(Cl)cc1	PAFAH1B2 inh 28
CNC(=O)N(O)C1N(C)C(=O)N(Cc2ccccc2)C1(C)C (stereo not drawn)	none
C=C[C@]1(C)C=C2CCC3[C@](C)(CCC[C@@]3(C)C(=O)O)C2CC1 (stereo partly drawn)	PAFAH2 inh 43, PAFAH1B2 inh 68
CCCOc1ccc(C(CC(=O)O)NC(=O)C(c2ccccc2)c2ccccc2)cc1 (stereo not drawn)	PAFAH1B2 inh 26 (no result: Fam108B inh)
CC1CC(C)CN(S(=O)(=O)c2ccc(C(=O)NNC(=O)c3ccccc3F)cc2)C1 (stereo not drawn)	PAFAH1B2 inh 26.1 (no result: PME-1 inh, Fam108B inh)
O=C(CCS(=O)(=O)c1ccc(Br)cc1)NCc1ccc(F)cc1	none
CCCCNC(=O)Oc1ccc(C(=O)N2c3ccccc3NC(=O)C2C)cc1 (stereo not drawn)	PAFAH1B2 inh 34
OC1CCCC1	none (no result: Fam108B inh)
CCOc1ccc2nc(N3CCCCCC3)sc2c1	none
CCc1ccc(S(=O)(=O)NCc2csc(-c3ccccc3)n2)s1	none
O=C(Oc1ccc(OC(=O)c2ccco2)c(S(=O)(=O)c2ccc(Br)cc2)c1)c1ccco1	PAFAH1B2 inh 44.5
O=C(COc1ccc(S(=O)(=O)N2CCCC2)cc1)N1CCCC1	pPAFAH FP inh 31
COc1ccc(C(=O)NCCc2ccc(C(F)(F)F)cc2)cc1S(=O)(=O)N1CCOCC1	none (no result: Fam108B inh)
O=S1(=O)CCOC[C@H](CC2CCCCC2)N1Cc1ccc(Cl)cc1	PAFAH1B2 inh 29
FC(F)(F)c1cccc(NC(=S)NNC(=S)Nc2cccc(C(F)(F)F)c2)c1	PME-1 inh 33 (no result: PAFAH2 inh, PAFAH1B3 inh, PAFAH1B2 inh)
Cc1ccc(SCC(=O)OC(C)C(=O)NCc2ccccc2)cc1C (stereo not drawn)	pPAFAH FP inh 34.3
CN(C(=O)Cn1nnc(-c2ccccc2)n1)C1CCS(=O)(=O)C1 (stereo not drawn)	none
N#CCCN(C(=O)COC(=O)Cc1ccc(Br)cc1)c1ccccc1	PAFAH1B2 inh 27
CCC1CCC/C1=N\NC(=O)c1ccccc1Cl (stereo not drawn)	none (no result: PAFAH2 inh, PAFAH1B3 inh, PAFAH1B2 inh)
CNC(=O)N(O)C1N(/N=C/c2ccc(SC)cc2)C(=S)SC1(C)C (stereo not drawn)	none
COC(=O)C(C)Oc1ccc(Cl)c(CN2OCC(C)(C)C2=O)c1 (stereo not drawn)	none
CCC(C)NS(=O)(=O)c1ccc(S(=O)(=O)N(CC(=O)Nc2ccccc2)CC2CCCO2)cc1 (stereo not drawn)	pPAFAH FP inh 31.1
Cc1cc(C(=O)OCC(=O)Nc2sc3c(c2C#N)CCC(C)C3)c2ccccc2n1 (stereo not drawn)	pPAFAH FP inh 24.6
CCOC(=O)CC1(NC(=O)C2CCC(=O)N(CCc3ccccc3)C2)CCCCC1 (stereo not drawn)	none
O=c1ccc2[n+]([O-])c3ccc(O)cc3oc-2c1	PAFAH2 inh 154.8, PAFAH1B3 inh 149.5, PAFAH1B2 inh 136.3 (no result: pPAFAH FP inh, PME-1 inh, Fam108B inh)
Cc1csc(CNc2ncnc3ccc(-c4cccnc4)cc23)c1	none (no result: PME-1 inh, Fam108B inh)
Cc1ccc(CSCCNS(=O)(=O)c2ccc([N+](=O)[O-])cc2)cc1	PAFAH1B2 inh 25
COc1ccc(-c2sc(Nc3ccc(F)c(F)c3F)nc2CCC(=O)NN)cc1	PME-1 inh 30
Cc1ccc(NC(=O)CCc2c[nH]c3ccccc23)nc1	none
Cn1c(CCNC(=O)c2ccco2)nc2cc(NS(=O)(=O)c3ccc(Cl)cc3)ccc21	PAFAH1B2 inh 25
COc1cc(/C=N/NS(=O)(=O)c2ccc(C(C)(C)C)cc2)cc([N+](=O)[O-])c1O	PAFAH1B2 inh 33
COc1ccc(C(C[N+](=O)[O-])c2c(C)[nH]n(-c3ccccc3)c2=O)cc1 (stereo not drawn)	none
COc1ccc(C2CC2/C(C)=N/OC(=O)c2cccs2)cc1 (stereo not drawn)	none
CC(=O)OCCNc1cc(N2CCN(C)CC2)c2noc3c2c1C(=O)c1ccccc1-3	none (no result: pPAFAH FP inh, PME-1 inh, Fam108B inh)
O=C(O)c1cccc(S(=O)(=O)N(Cc2ccccc2)c2cccc(C(F)(F)F)c2)c1	pPAFAH FP inh 28.1
CC1(C)CC(=O)c2c(O)cc(O)cc2O1	none
O=c1oc2c(-c3cccc(F)c3)cc(O)cc2s1	pPAFAH FP inh 27.1

Compound activity (PubChem)
